Bioassay records: PubChem BioAssay, National Center for Advancing Translational Sciences (NCATS)
Rows were chosen to be rich in hits. Some 11% of all compounds tested hit in one or more screens of this group.
HPGD block = blocks human HPGD enzyme activity; purified HPGD, NADH fluorescence kinetic, PGE2 substrate; Potency, µM, inactives show at the top dose activity change, negative = inhibition, actives largely listed as inhibitors; 150,000 compounds, 4.3% hits; P15428; further: potency means the concentration at half of the fitted maximal effect
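NADH formation kinetics: reaction with 30 uM PGE2 and 1 mM NAD+ (final), 20 nM enzyme, Tris-HCl pH 8 with Tween 20, after 15 min compound preincubation at room temperature. Fluorescence change, last versus first of five reads.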
PNC assembly inh = blocks assembly of the perinucleolar compartment. PC3M PTB-GFP, PNC prevalence imaging, 16 h; stronger effect = lower value. activity change (PNC), negative = inhibition, % at 10 µM. 140,000 compounds, 3.1% hits. AID 2417;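 active means readout at or below -70, meaning at least 70% loss of cells showing the perinucleolar compartment, a nuclear body marking cancer cells; inconclusive means readout between -30 and a set limit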;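 further: plate controls were DMSO wells for no effect and camptothecin positive control wells for full effect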
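Compounds are pinned in duplicate onto adhered PC3M cells stably expressing GFP-tagged PTB and incubated 16 h at 37 C. Cells are then fixed, nuclei stained with Hoechst, and PNC-positive cells counted.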
ALDH1A1 inh = inhibitors of human aldehyde dehydrogenase 1A1. AID 1030. Purified ALDH1A1, NADH fluorescence, propionaldehyde substrate. 220,000 compounds, 7.3% hits. Potency, µM (series often up to 75.3 µM), without a hit: at the top dose activity, negative = inhibition, actives largely listed as inhibitors. P00352;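 further: potency means the concentration at half of the fitted maximal effect; plate controls were no enzyme wells and a reference inhibitor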
Target sequence (P00352 whole entry, looked up): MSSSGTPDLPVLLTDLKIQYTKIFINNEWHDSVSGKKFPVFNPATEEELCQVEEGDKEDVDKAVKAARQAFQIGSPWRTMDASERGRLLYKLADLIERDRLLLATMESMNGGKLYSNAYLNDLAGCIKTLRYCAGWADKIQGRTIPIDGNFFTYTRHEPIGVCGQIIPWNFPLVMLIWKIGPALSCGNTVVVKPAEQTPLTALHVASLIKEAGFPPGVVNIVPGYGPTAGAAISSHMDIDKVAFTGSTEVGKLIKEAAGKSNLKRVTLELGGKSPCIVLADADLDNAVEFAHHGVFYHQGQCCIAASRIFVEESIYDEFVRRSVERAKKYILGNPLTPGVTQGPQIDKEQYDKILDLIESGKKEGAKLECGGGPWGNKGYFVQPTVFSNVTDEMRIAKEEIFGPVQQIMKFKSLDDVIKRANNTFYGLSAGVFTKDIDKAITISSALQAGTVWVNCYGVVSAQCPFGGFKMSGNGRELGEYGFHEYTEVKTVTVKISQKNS
Active calls of the source: *; ? = inconclusive; / = no result shown; [ ] = remark or other dose. Unless noted, the call rests on the fitted dose curve; in most records, active means well fitted inhibition curve with a large enough effect (not every such curve was filed as active); inconclusive means small, poorly fitted or top-dose-only effect, or another doubt; inactive means no such curve, though single readings can be large or run the other way. Unless noted, on the % scale 0 is the no-effect control and ±100 the full control effect.

SMILES	HPGD block	PNC assembly inh	ALDH1A1 inh
COc1ccc(N=Cc2nc(-c3ccccc3)oc2OC(=O)c2ccccc2)cc1	22.4µM*	54.2	?
COc1ccc(NC2CCN(C3CC(=O)N(c4ccc(F)c(Cl)c4)C3=O)CC2)cc1 (configuration not stated)	?	-19.8	1.12µM*
COc1cccc(-c2nc(COc3ccc(Cl)cc3Cl)no2)c1	/	/	-7.3%
Cc1cc(C)c[n+](-c2[nH]c(=O)sc2/C=N/NC([S-])=Nc2ccccc2)c1	28.2µM*	9.0	?
CCOC(=O)/C(=N\NC(=O)c1ccccc1)c1ccccc1	-6.3%	?	-1.8%
O=C(NC1CC1)c1ccc2c(c1)ncn2C1CCCC1	14.1µM*	?	?
COc1ccc(-c2[nH]ncc2CN2CCCCCCC2)c(OC)c1	/	/	3.1%
CCC1OC(=O)C(C)[C@@H](O[C@H]2C[C@@](C)(OC)C(O)C(C)O2)C(C)[C@@H](O[C@@H]2OC(C)CC(N(C)C)C2O)[C@@](C)(O)CC(C)C2NC(COCCOC)O[C@H](C2C)[C@@]1(C)O (some centres not stated)	-0.5%	/	5.2%
O=C(N/N=C/c1ccccc1O)C1(O)c2ccccc2-c2ccccc21	-21.7%	75.4	8.8%
CNC(=S)NN(c1ccccc1)c1ccccc1	-6.8%	93.3	10.1%
CCOC(=O)CSc1nc(C)c(C(C)=O)cc1C#N	22.4µM*	12.6	19.6%
CCC(=O)Nc1ccc(NC(=S)NC(=O)Cc2ccccc2)cc1	-26.6%	-20.8	-7.1%
CC(=O)OC[C@H]1O[C@@H](O/N=C(\C)CCC(=O)OC[C@@H]2O[C@H](C#Cc3ccccc3)C=C[C@@H]2Oc2ccc(C)cc2)[C@H](OC(C)=O)[C@@H](OC(C)=O)[C@H]1OC(C)=O	/	/	3.8%[13.5 µM]
O=C(Cc1ccc(-n2c(=S)[nH]c3ccccc3c2=O)cc1)N1CCN(c2ccccc2)CC1	-8.8%	-0.8	?
C#CCOCCOCCOCCNc1nc(N2CCN(C(=O)[C@H]([C@@H](C)CC)n3cc([C@@H](N)Cc4ccc(O)cc4)nn3)CC2)nc(N2CCN(C(=O)[C@H](CCCCN)n3cc([C@@H](N)CC(C)C)nn3)CC2)n1	/	/	-2.6%
COc1cc(Cl)c(C)cc1NC(=O)Cc1ccc(OC)c(OC)c1	/	/	-2.9%
O=C(c1ccc(Cl)s1)N1CCOCC1	-23.8%	19.7	5.5%
CCOC(=O)c1ccc(N2Cc3ccccc3C2)cc1O	-17.7%	?	20µM*
O=C(CN1CCCc2ccccc21)Nc1ccc(F)cc1[N+](=O)[O-]	/	/	14.8%
CC(=O)c1c(C)[nH]c(C(=O)OCc2ccccc2)c1C	-5.1%	69.1	11.0%
O=C(Nc1ccc(Cl)c(Cl)c1)N1CC=CCC1	?	8.9	5.8%
Cc1ccc(C(=O)Nc2ccc(Br)cc2)cc1S(=O)(=O)Nc1ccccn1	?	-19.0	2.5%
CCOc1ccc(NC(=O)c2ccccc2OC)cc1	-17.8%	?	4.9%
CC1CCN(c2nc(Cl)nc(Nc3ccc([N+](=O)[O-])cc3)n2)CC1	-19.9%	32.6	15.8µM*
Cc1c(C(=O)NN)[nH]c2ccc([N+](=O)[O-])cc12	/	/	7.94µM*
SMILES	HPGD block	PNC assembly inh	ALDH1A1 inh
COCCCN1C(=O)C(O)=C(C(=O)c2ccc(C)o2)C1c1cccc(Br)c1 (configuration not stated)	-10.4%	-22.5	10.8%
CC(C)CNC(=O)c1nc(-c2ccccc2)n(-c2ccccc2)n1	-1.8%	?	12.6µM*
COc1ccc(-c2nc(C#N)c(N3CCN(c4cccc(Cl)c4)CC3)o2)cc1OC	?	32.5	?
CCC(C)Oc1cccc(C(=O)Nc2ccccc2N2CCOCC2)c1 (configuration not stated)	-17.9%	-86.8*	?
C/C(=N\Nc1ccc(F)cc1)c1ccncc1	-25.1%	?	20µM*
CCOc1ccc2nc(SCC(=O)NCc3ccco3)sc2c1	22.4µM*	?	-3.0%
COC(=O)NCCOc1nc(N(C)C)nc(N(C)C)n1	-10.8%	47.1	-2.0%
C[C@@]12C[C@H](O)C3[C@H](CCC4=CC(=O)CC[C@]43C)[C@H]1CC[C@@H]2c1csc(-c2ccccc2)n1 (some centres not stated)	-15.2%	/	3.2%[13.5 µM]
Cc1nc(=S)c2c([nH]1)-c1ccccc1CC21CCCCC1	/	/	17.8%
CC1CCCN(C(=O)C(Cc2ccccc2)n2cccc2)C1 (configuration not stated)	14.1µM*	20.6	-2.2%
C=CCN1C(=O)C(O)(CC(=O)c2ccc(N)cc2)c2ccccc21 (configuration not stated)	-12.6%	9.0	5.62µM*
Cc1cc(NC(=O)c2ccc([N+](=O)[O-])o2)ccc1NC(=O)c1ccco1	/	/	25.1µM*
